Results taken from PubChem BioAssay (Tox21).
Inconclusive results are not listed. Entries that show only a call come without a potency. Values without a mark were called inactive. Calls of active or inactive are those of the source. Unless noted, calls come from the whole dose curve.

What was measured:
[1] = qHTS assay to identify small molecule antagonists of the peroxisome proliferator-activated receptor delta (PPARd) signaling pathway - cell viability counter screen (AID 743213; active = well fitted curve in the direction sought with a large enough effect in the repeat runs; an effect the other way counts as inactive or inconclusive; note: nearly all actives have a fitted effect of over 50% in size)
Procedure, shortened: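 Agonist-stimulated (L165041, 300 nM final) HEK293H PPARd UAS-bla cells are exposed to compounds for 17 h at 37 C, and ATP-based luminescence (CellTiter-Glo) from the same wells reports cytotoxicity.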

[2] = biological target: Peroxisome proliferator-activated receptor delta (Homo sapiens) (UniProt Q03181); assay: qHTS assay to identify small molecule antagonists of the peroxisome proliferator-activated receptor delta (PPARd) signaling pathway (AID 743215; active = well fitted inhibition curve with a large enough effect in the signal ratio in the repeat runs, not every such curve was filed as active; the % refers to the signal ratio; note: potency is the fitted concentration of half-maximal effect)
Chain of Peroxisome proliferator-activated receptor delta (Homo sapiens) (Q03181 whole entry, looked up): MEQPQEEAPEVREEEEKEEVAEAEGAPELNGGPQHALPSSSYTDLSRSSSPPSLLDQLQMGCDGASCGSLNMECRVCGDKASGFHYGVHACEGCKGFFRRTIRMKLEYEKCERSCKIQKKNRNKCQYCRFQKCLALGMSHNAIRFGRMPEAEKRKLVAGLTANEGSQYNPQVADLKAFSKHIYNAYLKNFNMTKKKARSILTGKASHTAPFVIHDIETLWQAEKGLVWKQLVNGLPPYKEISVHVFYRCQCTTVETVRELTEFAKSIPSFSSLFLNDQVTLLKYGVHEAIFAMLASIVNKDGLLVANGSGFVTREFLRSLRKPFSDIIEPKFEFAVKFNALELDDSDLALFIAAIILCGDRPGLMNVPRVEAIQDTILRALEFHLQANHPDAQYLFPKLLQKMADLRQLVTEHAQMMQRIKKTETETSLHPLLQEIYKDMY
Procedure, shortened: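 With L165041 present at 300 nM final, compounds were incubated 17 h at 37 C on PPARd UAS-bla HEK293H cells. A FRET-based beta-lactamase substrate was then applied for 2 h at room temperature and fluorescence intensity recorded.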

[3] = biological target: Bile acid receptor (Homo sapiens) (UniProt Q96RI1); assay: qHTS assay to identify small molecule antagonists of the farnesoid-X-receptor (FXR) signaling pathway (AID 743217; active = well fitted inhibition curve with a large enough effect in the signal ratio in the repeat runs, not every such curve was filed as active; the % refers to the signal ratio)
Chain of Bile acid receptor (Homo sapiens) (Q96RI1 whole entry, looked up): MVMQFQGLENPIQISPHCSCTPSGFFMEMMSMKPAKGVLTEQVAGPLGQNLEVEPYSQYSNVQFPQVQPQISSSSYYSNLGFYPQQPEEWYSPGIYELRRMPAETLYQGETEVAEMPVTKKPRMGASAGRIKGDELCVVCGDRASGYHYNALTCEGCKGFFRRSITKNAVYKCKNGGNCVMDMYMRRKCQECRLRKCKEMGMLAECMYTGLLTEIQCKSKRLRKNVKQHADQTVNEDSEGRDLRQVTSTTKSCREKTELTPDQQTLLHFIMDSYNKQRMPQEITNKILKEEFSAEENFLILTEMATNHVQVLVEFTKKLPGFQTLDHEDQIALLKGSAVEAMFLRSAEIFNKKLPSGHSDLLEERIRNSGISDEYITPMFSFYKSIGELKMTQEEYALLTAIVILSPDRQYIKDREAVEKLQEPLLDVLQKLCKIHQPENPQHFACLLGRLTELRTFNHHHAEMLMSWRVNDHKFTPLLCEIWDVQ
Procedure, shortened: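 In this cell-based antagonist screen, inhibition of CDCA-driven (50 uM final) UAS-beta-lactamase expression in HEK 293T cells was measured by FRET fluorescence following 16 h compound exposure at 37 °C.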

[4] = biological target: Bile acid receptor (Homo sapiens) (UniProt Q96RI1); assay: qHTS assay to identify small molecule agonists of the farnesoid-X-receptor (FXR) signaling pathway (AID 743220; active = well fitted activation curve with a large enough effect in the signal ratio in the repeat runs, not every such curve was filed as active; the % refers to the signal ratio)
Procedure, shortened: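 Beta-lactamase reporter under UAS control in GeneBLAzer FXR HEK 293T cells (5000/well) measured with LiveBLAzer FRET substrate after 2 h at room temperature. Compound exposure lasted 16 h at 37C.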

[5] = qHTS assay to identify small molecule antagonists of the farnesoid-X-receptor (FXR) signaling pathway - cell viability counter screen (AID 743221; active = well fitted cell-killing curve with a large enough effect in the repeat runs, not every such curve was filed as active; note: nearly all actives have a fitted effect of over 50% in size; note: potency is the fitted concentration of half-maximal effect)
Procedure, shortened: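 FXR-UAS-bla HEK 293T cells were treated with test compounds plus chenodeoxycholic acid (50 uM final) for 16 h at 37 C. Cell viability in the same wells was then read as CellTiter-Glo luminescence after 30 min at room temperature.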

[6] = biological target: Peroxisome proliferator-activated receptor delta (Homo sapiens) (UniProt Q03181); assay: qHTS assay to identify small molecule agonists of the peroxisome proliferator-activated receptor delta (PPARd) signaling pathway (AID 743212)
Procedure, shortened: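 HEK293H UAS-bla reporter cells, human PPARd system; compounds delivered in DMSO after 5 h plating, then at 37 C. Beta-lactamase FRET read, 2 h RT substrate step.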

[7] = qHTS assay to identify small molecule agonists of the farnesoid-X-receptor (FXR) signaling pathway - cell viability counter screen (AID 743218; active = well fitted curve in the direction sought with a large enough effect in the repeat runs; an effect the other way counts as inactive or inconclusive; note: nearly all actives have a fitted effect of over 45% in size; note: potency is the fitted concentration of half-maximal effect)
Procedure, shortened: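 After 16 h at 37 C with test compounds, FXR-bla HEK 293T cells were given LiveBLAzer B/G substrate for 2 h at RT and then CellTiter-Glo; luminescence was taken after 30 min.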

[8] = biological target: Vitamin D3 receptor (Homo sapiens) (UniProt P11473); assay: qHTS assay to identify small molecule agonists of the vitamin D receptor (VDR) signaling pathway (AID 743222)
Chain of Vitamin D3 receptor (Homo sapiens) (P11473 whole entry, looked up): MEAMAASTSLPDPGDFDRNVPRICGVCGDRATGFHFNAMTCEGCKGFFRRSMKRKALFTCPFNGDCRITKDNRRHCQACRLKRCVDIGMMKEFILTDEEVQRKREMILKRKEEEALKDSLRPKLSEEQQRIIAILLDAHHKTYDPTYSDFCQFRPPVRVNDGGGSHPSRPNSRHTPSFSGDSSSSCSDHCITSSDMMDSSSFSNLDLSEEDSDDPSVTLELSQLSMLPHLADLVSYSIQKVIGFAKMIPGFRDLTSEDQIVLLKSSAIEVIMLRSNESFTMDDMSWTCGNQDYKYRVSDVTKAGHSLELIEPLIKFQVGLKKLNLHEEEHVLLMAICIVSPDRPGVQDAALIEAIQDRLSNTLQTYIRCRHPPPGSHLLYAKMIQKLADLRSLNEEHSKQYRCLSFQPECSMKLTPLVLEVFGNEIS
Procedure, shortened: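 VDR-bla cells were seeded, left 4 h, treated with compounds in DMSO for 16 h, incubated 2 h at RT with B/G FRET substrate, and read for fluorescence.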

[9] = biological target: Vitamin D3 receptor (Homo sapiens) (UniProt P11473); assay: qHTS assay to identify small molecule antagonists of the vitamin D receptor (VDR) signaling pathway (AID 743223; active = well fitted inhibition curve with a large enough effect in the signal ratio in the repeat runs, not every such curve was filed as active; the % refers to the signal ratio)
Procedure, shortened: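 VDR-bla cells were plated, incubated 4 h at 37C, then given compound and 1alpha,25-dihydroxyvitamin D3 (3 nM final). After 16 h at 37C, LiveBLAzer B/G FRET substrate was added for 2 h at room temperature and fluorescence read.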

[10] = qHTS assay to identify small molecule agonists of the vitamin D receptor (VDR) signaling pathway - cell viability counter screen (AID 743224; active = well fitted curve in the direction sought with a large enough effect in the repeat runs; an effect the other way counts as inactive or inconclusive; note: nearly all actives have a fitted effect of over 50% in size; note: potency is the fitted concentration of half-maximal effect)
Procedure, shortened: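 Here cell health was gauged by luminescent ATP detection (CellTiter-Glo, 30 min RT) in VDR-bla cells that had been incubated with test compounds for 16 h at 37C and 5% CO2.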

**Q.** For `CCC(CC)(CC(=O)Nc1cccc(/C=C/c2nc(C3CCC3)cs2)c1)C(=O)O`, which Potency [1] is on record?
**A.** inactive

**Q.** What about the Potency [2] of the same molecule?
**A.** inactive

**Q.** And the Potency [3]?
**A.** inactive

**Q.** And the Potency [4]?
**A.** inactive

**Q.** And the Potency [5]?
**A.** inactive

**Q.** With `CN1CCCCC1CCN1c2ccccc2Sc2ccc(S(C)=O)cc21` (stereo unspecified) as the molecule, how does the Potency [6] read?
**A.** inactive

**Q.** What about the Potency [2] of the same molecule?
**A.** inactive

**Q.** What about the Potency [7] of the same molecule?
**A.** inactive

**Q.** What about the Potency [5] of the same molecule?
**A.** inactive

**Q.** For `CCCCCC(C)OC(=O)COc1ccc(Cl)c2cccnc12` (stereo unspecified), which Potency [6] is on record?
**A.** inactive

**Q.** What about the Potency [7] of the same molecule?
**A.** inactive

**Q.** What about the Potency [4] of the same molecule?
**A.** inactive

**Q.** What about the Potency [5] of the same molecule?
**A.** inactive

**Q.** What about the Potency [8] of the same molecule?
**A.** inactive

**Q.** What about the Potency [9] of the same molecule?
**A.** inactive

**Q.** What does the source list for `Cl[Si](Cl)(c1ccccc1)c1ccccc1`?
**A.** Potency [6]: inactive; Potency [3]: inactive; Potency [4]: inactive; Potency [5]: inactive; Potency [8]: inactive; Potency [9]: inactive; Potency [10]: inactive

**Q.** What does the source list for `Cc1ccc(C)cc1`?
**A.** Potency [6]: inactive; Potency [3]: inactive; Potency [4]: inactive

**Q.** What does the source list for `CN1CCN(Cc2cc(-c3ccc4[nH]c(=O)oc4c3)co2)[C@@H](c2ccc(F)cc2)C1`?
**A.** Potency [6]: inactive; Potency [2]: inactive; Potency [3]: inactive; Potency [4]: inactive; Potency [5]: inactive; Potency [8]: inactive; Potency [9]: inactive

**Q.** With `O=c1[nH]c2ccccc2n1CCCN1CCN(C(c2ccccc2)c2ccccc2)CC1` as the molecule, how does the Potency [1] read?
**A.** inactive

**Q.** What about the Potency [2] of the same molecule?
**A.** inactive

**Q.** What about the Potency [7] of the same molecule?
**A.** 26.6 µM (active)

**Q.** And the Potency [5]?
**A.** inactive

**Q.** And the Potency [9]?
**A.** inactive

**Q.** What about the Potency [10] of the same molecule?
**A.** inactive

**Q.** With `O[C@@H]([C@H](O)[C@H](O)CBr)[C@H](O)CBr` as the molecule, how does the Potency [6] read?
**A.** inactive

**Q.** And the Potency [2]?
**A.** inactive

**Q.** And the Potency [3]?
**A.** inactive

**Q.** And the Potency [7]?
**A.** inactive

**Q.** And the Potency [4]?
**A.** inactive

**Q.** And the Potency [5]?
**A.** inactive

**Q.** And the Potency [8]?
**A.** inactive

**Q.** And the Potency [10]?
**A.** inactive

**Q.** With `COC1=C(OC)C(=O)C(CCCCCCCCCCO)=C(C)C1=O` as the molecule, how does the Potency [1] read?
**A.** inactive

**Q.** And the Potency [2]?
**A.** 26.6 µM (active)

**Q.** What about the Potency [7] of the same molecule?
**A.** inactive

**Q.** And the Potency [4]?
**A.** inactive

**Q.** And the Potency [5]?
**A.** inactive

**Q.** And the Potency [8]?
**A.** inactive

**Q.** Which Potency [6] does the source give for `CC(C)=CCC1=C(O)c2ccccc2C(=O)C1=O` here?
**A.** inactive

**Q.** What about the Potency [8] of the same molecule?
**A.** inactive

**Q.** And the Potency [9]?
**A.** inactive

**Q.** What about the Potency [10] of the same molecule?
**A.** inactive

**Q.** What does the source list for `O=C(Oc1ccccc1)Oc1ccccc1`?
**A.** Potency [6]: inactive; Potency [2]: inactive; Potency [3]: inactive; Potency [4]: inactive; Potency [5]: inactive; Potency [8]: inactive; Potency [9]: inactive; Potency [10]: inactive

**Q.** Which results are given for `CC(C)=CCNc1ncnc2c1ncn2[C@@H]1O[C@H](CO)[C@@H](O)[C@H]1O`?
**A.** Potency [6]: inactive; Potency [2]: inactive; Potency [4]: inactive; Potency [8]: inactive; Potency [9]: inactive; Potency [10]: 11.9 µM (active)

**Q.** Which Potency [6] does the source give for `C[C@H]1NCc2cc(-c3ccc4c(=O)c(C(=O)O)cn(C5CC5)c4c3OC(F)F)ccc21` here?
**A.** inactive

**Q.** What about the Potency [2] of the same molecule?
**A.** inactive

**Q.** What about the Potency [7] of the same molecule?
**A.** inactive

**Q.** And the Potency [5]?
**A.** inactive

**Q.** What about the Potency [8] of the same molecule?
**A.** inactive

**Q.** And the Potency [9]?
**A.** inactive

**Q.** What does the source list for `O=S(=O)(O)c1ccc(N=Nc2c(O)ccc3ccccc23)cc1`?
**A.** Potency [6]: inactive; Potency [2]: inactive; Potency [7]: 38.9 µM (active); Potency [5]: 38.9 µM (active); Potency [8]: inactive; Potency [9]: inactive; Potency [10]: inactive

**Q.** For `O=C(O)Cc1ccc2c(c1)C(=O)c1ccccc1CO2`, which Potency [6] is on record?
**A.** inactive

**Q.** What about the Potency [2] of the same molecule?
**A.** inactive

**Q.** And the Potency [7]?
**A.** inactive

**Q.** What about the Potency [5] of the same molecule?
**A.** inactive

**Q.** And the Potency [9]?
**A.** inactive

**Q.** And the Potency [10]?
**A.** inactive

**Q.** For `CCCCCCCC/C=C\CCCCCCCCN`, which Potency [6] is on record?
**A.** inactive

**Q.** What about the Potency [5] of the same molecule?
**A.** inactive

**Q.** And the Potency [8]?
**A.** inactive

**Q.** Which Potency [6] does the source give for `C=CC(C)(CCC=C(C)C)OC=O` (stereo unspecified) here?
**A.** inactive

**Q.** What about the Potency [2] of the same molecule?
**A.** inactive

**Q.** And the Potency [5]?
**A.** inactive

**Q.** And the Potency [8]?
**A.** inactive

**Q.** What about the Potency [9] of the same molecule?
**A.** inactive

**Q.** What about the Potency [10] of the same molecule?
**A.** inactive

**Q.** Which Potency [1] does the source give for `O=C1CCc2cc(OCCCCc3nnnn3C3CCCCC3)ccc2N1` here?
**A.** inactive

**Q.** And the Potency [2]?
**A.** inactive

**Q.** What about the Potency [3] of the same molecule?
**A.** inactive

**Q.** What about the Potency [7] of the same molecule?
**A.** inactive

**Q.** What about the Potency [4] of the same molecule?
**A.** inactive

**Q.** What about the Potency [5] of the same molecule?
**A.** inactive

**Q.** What about the Potency [9] of the same molecule?
**A.** inactive

**Q.** What about the Potency [10] of the same molecule?
**A.** inactive

**Q.** What does the source list for `OCC(F)(F)F`?
**A.** Potency [6]: inactive; Potency [2]: inactive; Potency [3]: inactive; Potency [4]: inactive; Potency [5]: inactive; Potency [8]: inactive; Potency [9]: inactive; Potency [10]: inactive

**Q.** Which results are given for `CCCCCCCCCCCCOCCOCCOCCOCCOCCOCCOCCOCCOCCO`?
**A.** Potency [6]: inactive; Potency [5]: 26.6 µM (active); Potency [8]: inactive; Potency [10]: 29.8 µM (active)

**Q.** What does the source list for `CCCCCCC1CCCC(=O)O1` (stereo unspecified)?
**A.** Potency [1]: inactive; Potency [2]: inactive; Potency [7]: inactive; Potency [5]: inactive; Potency [9]: inactive; Potency [10]: inactive

**Q.** Which Potency [6] does the source give for `Sc1nc2ccccc2s1` here?
**A.** inactive

**Q.** What about the Potency [2] of the same molecule?
**A.** 38.9 µM (active)

**Q.** What about the Potency [3] of the same molecule?
**A.** inactive

**Q.** And the Potency [7]?
**A.** inactive

**Q.** And the Potency [5]?
**A.** inactive

**Q.** And the Potency [8]?
**A.** inactive

**Q.** What about the Potency [9] of the same molecule?
**A.** inactive

**Q.** What does the source list for `COc1cc2nc(N3CCN(C(=O)c4ccco4)CC3)nc(N)c2cc1OC`?
**A.** Potency [6]: inactive; Potency [2]: inactive; Potency [3]: inactive; Potency [7]: inactive; Potency [5]: inactive

**Q.** Which results are given for `CCOC(=O)c1ccc(C2CCC(NC[C@H](O)COc3ccc(O)c(NS(C)(=O)=O)c3)CC2)cc1` (stereo partly specified)?
**A.** Potency [6]: inactive; Potency [4]: inactive; Potency [10]: 40.3 µM (active)

**Q.** What does the source list for `O=c1[nH]c(=O)n([C@H]2C[C@H](O)[C@@H](CO)O2)cc1F`?
**A.** Potency [6]: inactive; Potency [2]: inactive; Potency [7]: 13.3 µM (active); Potency [5]: 11.9 µM (active); Potency [8]: inactive; Potency [9]: inactive

**Q.** For `CC(C)(C)C1CCC(=O)CC1`, which Potency [6] is on record?
**A.** inactive

**Q.** And the Potency [3]?
**A.** inactive

**Q.** What about the Potency [7] of the same molecule?
**A.** inactive

**Q.** What about the Potency [5] of the same molecule?
**A.** inactive

**Q.** What about the Potency [8] of the same molecule?
**A.** inactive

**Q.** What about the Potency [9] of the same molecule?
**A.** inactive
